Fewer than 10 of roughly 21,000 compounds showed an effect of 50% or more. These entries were drawn from the full list. Entries with a potency or affinity are not part of this list.
System: Acinetobacter baumannii
Conditions: Concentration 32 ug.mL-1;; ASSAY_TEST Inhibition of Bacterial Growth; detection method Absorption (OD600); MEDIA CAMHB; plate type 384well; NBS; CORNING #3640; time 18 hr

| Structure (SMILES) | Inhibition [%] |
| --- | --- |
| Cc1ccc(NC(=O)Cn2nc3c4c5c(sc4ncn3c2=O)CCCC5)c(Cl)c1 | -9.66 |
| COc1cccc(-n2ccn3c(SCC(=O)c4ccc(C)cc4)nnc3c2=O)c1 | -4.26 |
| COc1ccc(-c2cc3c4nn(CC(=O)Nc5cc(OC)cc(OC)c5)c(=O)n4ccn3n2)cc1 | -11.34 |
| CCc1nnc2c(S(=O)(=O)N(Cc3cccc(C)c3)c3cccc(Cl)c3)cccn12 | 8.48 |
| CCOc1ccc(C(=O)Cn2nc3n(CCC(C)C)c(=O)c4sccc4n3c2=O)cc1 | 1.79 |
| O=C(CSc1nnc2c(=O)n(-c3ccc(Br)cc3)ccn12)Nc1cc(F)ccc1F | 0.45 |
| CCOc1ccc(-n2ccn3c(SCC(=O)c4ccc(C)cc4)nnc3c2=O)cc1 | 4.11 |
| CCOc1ccc(NC(=O)Cn2nc3c(Oc4ccc(C)cc4)nccn3c2=O)cc1 | 0.89 |
| CCc1nnc2ccc(S(=O)(=O)N(Cc3ccc(OC)cc3)c3cccc(F)c3)cn12 | -12.55 |
| COc1ccc(NC(=O)Cn2nc3c4c5c(sc4ncn3c2=O)CCCC5)cc1 | -5.35 |
| COc1ccccc1NC(=O)Cn1nc2c3c4c(sc3ncn2c1=O)CCCC4 | -5.75 |
| O=C(CSc1nnc2c(=O)n(-c3cccc(F)c3)ccn12)Nc1ccc(Br)cc1 | 3.4 |
| COc1cccc(Oc2nccn3c(=O)n(CC(=O)Nc4ccc5c(c4)OCO5)nc23)c1 | 0 |
| Cc1ccc(-c2ccc3nn(CC(=O)Nc4ccc(C#N)cc4)c(=O)n3n2)cc1C | 6.14 |
| CCCc1nnc2c(=O)n(CC(=O)Nc3ccc(C(C)=O)cc3)c3ccccc3n12 | 9.58 |
| Cc1ccc(-c2cc3c4nnc(SCC(=O)Nc5ccc(C#N)cc5)n4ccn3n2)cc1 | -8.65 |
| CCOc1ccc(NC(=O)Cn2nc3c(Oc4cccc(OC)c4)nccn3c2=O)cc1 | 5.77 |
| Cc1ccc(F)cc1NC(=O)CSc1nc2ccccc2n2c(C)nnc12 | 5.49 |
| Cc1ccc(Oc2nccn3c(=O)n(CC(=O)Nc4ccc(C)cc4Br)nc23)cc1 | 2.31 |
| CCCCn1c(=O)c2sccc2n2c(=O)n(CC(=O)c3ccc(C)cc3C)nc12 | -4.56 |
| O=C(Cn1nc2nc(Nc3ccc(F)cc3)ccn2c1=O)Nc1cc(F)ccc1F | 12.46 |
